From PubChem BioAssay AID2650 (Broad Institute, 2010)
Hit rate of the full screen: of about 320,000 compounds, about 320 (0.1%) were called active. The entries come from a sample that favours actives as a whole. Unmarked numbers belong to inactive results.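 How the source made its calls: active means more than half of replicates show inhibition above 20%; inconclusive means some but at most half of replicates above 20% inhibition; inactive means no replicate shows inhibition above 20%.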

Target: Glycogen synthase kinase-3 alpha (Homo sapiens) (UniProt P49840)
Test: blockers of GSK3A enzyme activity – biochemical, luminescence, cell-free homogeneous, HTS, primary screen (AID 2650);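 further: GST-tagged GSK-3 alpha with peptide substrate and 25 µM ATP; 0% = DMSO neutral wells and 100% = GW8510 positive control wells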
Details: GSK-3 alpha kinase, ADP-Glo luminescence, 60 min; at 10 µM; hits give high values

Sequence of Glycogen synthase kinase-3 alpha (Homo sapiens) (P49840 whole entry, looked up): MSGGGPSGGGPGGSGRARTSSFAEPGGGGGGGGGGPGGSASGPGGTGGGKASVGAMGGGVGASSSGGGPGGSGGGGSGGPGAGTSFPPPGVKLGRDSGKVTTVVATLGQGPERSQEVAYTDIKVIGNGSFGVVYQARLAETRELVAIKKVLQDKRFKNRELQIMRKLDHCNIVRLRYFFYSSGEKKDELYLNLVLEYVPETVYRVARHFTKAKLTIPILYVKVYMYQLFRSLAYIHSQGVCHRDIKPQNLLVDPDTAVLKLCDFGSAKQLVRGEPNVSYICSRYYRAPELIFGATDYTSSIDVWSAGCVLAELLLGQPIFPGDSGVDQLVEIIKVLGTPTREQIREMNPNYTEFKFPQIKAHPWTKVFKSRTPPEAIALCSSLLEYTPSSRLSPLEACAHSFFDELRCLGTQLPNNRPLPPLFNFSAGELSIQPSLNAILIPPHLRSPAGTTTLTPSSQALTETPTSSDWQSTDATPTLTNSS

| Compound | inhibition |
| --- | --- |
| CCCCCN(C(=O)NC(=O)Nc1ccccc1OC)S(C)(=O)=O | -0.679% |
| CCCc1nc2oc3c(=O)[nH]cnc3c2c2c1COC(C)(C)C2 | 3.6% |
| CS(=O)(=O)N(CC(=O)Nc1ccc(Cl)c(Cl)c1)C1CCCCC1 | -0.751% |
| CC(C)C[C@@H](COc1ccccc1)N1CCN(CC(C)C)CCC1=O | -0.599% |
| Cc1ccc(C)c(CN2CCC(CNC(=O)Nc3ccc(C)c(F)c3)CC2)c1 | -0.807% |
| O=C(NCc1nnc(SCC(=O)N2CCC(Cc3ccccc3)CC2)o1)c1ccco1 | -0.692% |
| CCCn1c(N)c(N(CCOC)C(=O)C2CCCC2)c(=O)[nH]c1=O | -0.139% |
| CC(C)(C)c1cc(CN2CCN(CCC#N)CC2)cc(C(C)(C)C)c1O | -0.131% |
| N#Cc1ccccc1CN1C(=O)S/C(=C/c2cccn2-c2cccc(C(=O)O)c2)C1=O | 3.06% |
| CC(C)NC(=O)NNc1c(Cl)cncc1Cl | 2.22% |
| Cc1ccccc1N(C(=O)Cc1cccs1)C(C(=O)NC1CCCCC1)c1cn(C)nc1C (stereo not given) | -1.17% |
| COCCNc1nc(N)c([N+](=O)[O-])c(N2CCCCCC2)n1 | 1.39% |
| Cc1noc(COc2ccccc2OCc2onc(C)c2Cl)c1Cl | -1.26% |
| CC(C)c1nc(SCC(=O)NC(=O)NC(C)(C)C)n[nH]1 | -2.13% |
| COc1ccccc1NC(=O)CSc1nnc(CNC(=O)c2ccccc2F)o1 | -1.79% |
| Cc1cccc(C)c1NC(=O)CS(=O)CC(=O)N1CCN(c2ccccc2)CC1 (stereo not given) | -1.33% |
| COCCNc1nc(N)c([N+](=O)[O-])c(NCCO)n1 | 53.1% (active) |
| O=C(CN(C(=O)c1csnn1)c1cccc(F)c1)NCc1ccc(F)cc1 | 0.738% |
| CCN(CC)CCOC(=O)c1ccc(NC(=O)CNC(=O)c2ccccc2)cc1 | -1.2% |
| COc1ccc(Cc2n[nH]c(=S)n2NC(=O)Nc2ccc(C)cc2)cc1 | -4.11% |
| CC(C)c1nnc(NC(=O)COC(=O)/C=C/c2ccc([N+](=O)[O-])cc2)s1 | 0.211% |
| CCn1cc(S(=O)(=O)c2cccc(C)c2)c(=O)c2cc(F)c(N3CCN(C)CC3)cc21 | -1.82% |
| Cc1ccc(-n2c(C)cc(/C=N/Nc3ccc([N+](=O)[O-])cn3)c2C)c(C)c1 | 0.104% |

| Compound | inhibition |
| --- | --- |
| Oc1ccc(-c2nnc(Nc3ccccc3)c3ccccc23)cc1 | 0.551% |
| COc1ccc2c(c1)O/C(=C\c1ccccc1O)C2=O | -3.6% |
| CC1(C)Cc2nc3sc4c(SCC(=O)NC(c5ccccc5)c5ccccc5)ncnc4c3cc2CO1 | 19.1% |
| CCNc1nc(N)nc(Oc2ccc(OCC)nn2)n1 | 3.16% |
| N#Cc1c(N2CCCCC2)nc(N)c2c(N)nc(SCC(=O)O)cc12 | 71.9% (active) |
| Cc1cc(/C=N/Nc2ccc([N+](=O)[O-])cn2)c(C)n1-c1cccc(C(=O)O)c1 | 26.6% |
| COc1cc(OC)cc(-c2cc3ccc(F)cc3cn2)c1 | -0.558% |
| CCN(CC)N=Nc1cccc(NC(C)=O)c1 | 2.05% |
| CCCc1cc(=O)[nH]c(SCC(=O)Nc2ccc(S(=O)(=O)N3CCCC3)cc2)n1 | -3.71% |
| Cn1c(SCC(=O)Nc2nccs2)nnc1-c1cccnc1 | 2.04% |
| Cc1cc(C)nc(SC2CCCCC2NS(=O)(=O)c2ccc(Cl)cc2)n1 (stereo not given) | -2.34% |
| OCCCNc1nccc(-c2cc(Nc3cccc(Cl)c3)ncn2)n1 | 89.3% (active) |
| O=C(CN(C(=O)c1nsc(Cl)c1Cl)c1cccc(F)c1)NC1CCCC1 | -1.81% |
| CCn1c(Cc2ccc(OC)cc2)nnc1SCC(=O)Nc1ccc(N2CCOCC2)cc1 | -0.587% |
| CCc1ccc(C(=O)COC(=O)c2ccco2)cc1 | -0.284% |
| COc1ccc(CCNS(=O)(=O)c2cn(C)nc2C)cc1 | 2.55% |
| O=C(c1ccncc1)N1CCN(S(=O)(=O)c2cc(C(F)(F)F)cc(C(F)(F)F)c2)CC1 | -4.58% |
| COCCCn1c(Cc2csc(Nc3cccc(Cl)c3)n2)nnc1SCC(=O)OC1CCCCC1 | 1.8% |
| CC(C(=O)N1CCOCC1)N1c2cccc3cccc(c23)S1(=O)=O (stereo not given) | 3.12% |
| OCCC1CN(Cc2ccccc2-c2ccco2)CCN1Cc1ccsc1 (stereo not given) | -0.178% |
| Cc1cccc2sc(N(CCCN(C)C)C(=O)CCS(=O)(=O)c3ccccc3)nc12 | 1.84% |
| O=c1cc(C(F)(F)F)[nH]c(=O)n1C1CCCCC1 | -7.78% |
| O=C(CSc1nc2nccnc2c(=O)n1Cc1cccs1)Nc1ccccc1F | 1.43% |

| Compound | inhibition |
| --- | --- |
| COC(=O)C1=C[C@@H](C(=O)OC)[C@@H]2C3=C(C(=O)[C@]2(C)NC(=O)c2ccccc2)[C@H](C)n2c(=O)n(C)c(=O)n2[C@@H]3C1 | -1.38% |
| O=C(Nc1ccc(S(=O)(=O)N2CCCCC2)cc1)C1CC(=O)N(c2ccc(F)cc2)C1 (stereo not given) | 0.943% |
| COC(=O)[C@]1(Cc2ccccc2)N[C@H](CN(C)S(=O)(=O)c2ccc(F)cc2)[C@@H]2C(=O)N(Cc3ccccc3)C(=O)[C@@H]21 | -4.02% |
| O=[N+]([O-])c1ccc(NCCCN2CCOCC2)c(Cl)c1 | -0.912% |
| Cc1cc(C)n(Cc2cnc(N3CCOCC3)s2)n1 | -2.61% |
| Cc1ccc(NC(=O)CN(C)C(=O)c2ccc(Cl)c(S(=O)(=O)NCc3ccco3)c2)cc1 | -2.08% |
| CSCc1cc(N(C)C)nc(SCc2ccc(Cl)cc2Cl)n1 | -5.57% |
| COc1ccc(Cn2c(O)c(/C=C3/C=CC=N3)c(=O)[nH]c2=O)cc1 | 0.739% |
| O=C(CSc1nc2ccccc2c(=O)n1Cc1ccc(F)cc1)NCC1CCCO1 (stereo not given) | -2.48% |
| C/C(=N\NC(=O)Cc1ccccc1[N+](=O)[O-])c1cccnc1 | -3.03% |
| O=C(c1ccccc1F)N(Cc1ccccc1)Cc1ccccc1 | 0.121% |
| N#Cc1ccc(OCC(=O)NC(=O)NC2CCS(=O)(=O)C2)cc1 (stereo not given) | 0.468% |
| CN(C)C(=O)CCC(=O)N1CCCCC1C(=O)Nc1ccc(Oc2ccccc2F)cc1 (stereo not given) | -0.0266% |
| O=C(Nc1ccc(Cl)c(Cl)c1)N1CC=C(c2ccccc2)CC1 | -0.494% |
| Cc1ccccc1-c1cc(C(=O)NCc2cccs2)n(CC2CC(c3cccnc3)=NO2)n1 (stereo not given) | 8.15% |
| COc1ccc(Cn2c(C)c(C)c(C#N)c2NC(=O)Nc2ccc(F)cc2)cc1 | -1.46% |
| c1ccc(-n2nc3ccccc3n2)cc1 | -1.52% |
| CC1=C(C(=O)OC2CCCCC2)C(c2ccccc2F)NC(=O)N1 (stereo not given) | -2.54% |
| O=C(Nc1cccc(Cl)c1N1CCOCC1)c1ccc2c(c1)OCCO2 | 3.78% |
| COc1ccc(NC(=O)c2cc([N+](=O)[O-])ccc2NC(=O)CNC2CCCCC2C)c(OC)c1 (stereo not given) | -2.82% |
| O=C(O)CCCN1C(=O)C2C3c4ccccc4C(c4ccccc43)[C@@H]2C1=O (stereo not given in full) | -1.27% |
| O=C(Nc1ccccn1)C1CCN(S(=O)(=O)c2ccccc2)CC1 | 3.28% |
| Brc1ccc(/C=N/N2CCN(C3c4ccccc4-c4ccccc43)CC2)s1 | -1% |

| Compound | inhibition |
| --- | --- |
| COc1ccc(N(C)C(=O)CCS(=O)(=O)c2cccc3nsnc23)cc1 | -0.848% |
| CN(CC1CCCN(CCc2cccc(C(F)(F)F)c2)C1)C(=O)c1ccc2nc[nH]c2c1 (stereo not given) | 2.9% |
| COc1ccccc1NC(=O)CCSc1nnc(-c2ccc(O)cc2)o1 | 61% (active) |
| CC(C)c1ccc(/C=C2\NC(=O)NC2=O)cc1 | 24.7% |
| CC(C)(C)c1ccc(/C=C/C(=O)NCCCn2ccnc2)cc1 | 1.07% |
| Cc1c(OC(C)C(=O)NCC2CCC(C(=O)O)CC2)ccc2c1oc(=O)c1ccccc12 (stereo not given) | 2.24% |
| COc1ccccc1-c1nnc2n1N=C(c1ccc(OC(F)F)c(OCC3CC3)c1)CS2 | -2.55% |
| NNC(=O)c1nnn(-c2nonc2N)c1CN1CCCC1 | 23.2% |
| CC1CC1C(=O)OCC(=O)Nc1cccc(F)c1 (stereo not given) | -2.53% |
| CN(C)Cc1c(O)ccc2c(=O)c(-c3ccccc3Cl)coc12 | 0.391% |
| Nc1nonc1-n1nnc(C(=O)N/N=C\c2ccncc2)c1CN1CCCCC1 | 107% (active) |
| COc1ccc2nc3n(c(=O)c2c1)-c1ccc(Cl)cc1C(=O)NC3Cc1ccccc1 (stereo not given) | -2.35% |
| COc1cc(/C=N\Nc2ccc([N+](=O)[O-])cn2)ccc1OCC(=O)O | 71.1% (active) |
| Cc1ccc(NC(=O)C2CCC(C(C)(C)C)CC2)cc1S(=O)(=O)N1CCOCC1 (stereo not given) | -0.864% |
| CC(c1ccco1)N(C(=O)c1ccc(S(=O)(=O)N2CCCCC2)cc1)c1ccccn1 (stereo not given) | -1.32% |
| C=C(C)CNC(=S)Nc1ccc(S(=O)(=O)Nc2cnc3ccccc3n2)cc1 | -0.344% |
| CN1C(=O)[C@H]2[C@@H](C3CC3)N3C(=O)CN(Cc4ccccc4)C(=O)[C@@]3(C)[C@H]2C1=O | -0.57% |
| CCCN1C2=C(C(=O)CCC2)C(c2ccc(O)c(Br)c2)C2=C1CCCC2=O | 0.35% |
| Cc1cc(C)nc(NS(=O)(=O)c2ccc(N3C(=O)C4CCCCC4C3=O)cc2)n1 (stereo not given) | 1.53% |
| CCc1nc(SCC(=O)Nc2ccccc2OC)n[nH]1 | 0.384% |
| CSc1nccc(NC(=O)c2ccc(C(C)(C)C)cc2)n1 | 0.764% |
